Measured values published in PubChem BioAssay (EPA / NIEHS).
Calls of active or inactive are those of the source. The calls were made as follows: active = hit-call score of the fitted dose curve at least 0.9, where 1 is the maximum; inactive = score below 0.9.

Key:
[1] = read-out: Vascular endothelial growth factor receptor 2 (Homo sapiens) (UniProt P35968); test: BSK_4H_VEGFRII: BioMAP Diversity Plus: 4H Assay for Vascular endothelial growth factor receptor 2 (VEGFR2) Biomarker Activity (AID 2283031); details: primary human endothelial cells (HUVEC); actives raise or lower the signal
Outline: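 In this multiplexed HUVEC system, biomarker ELISA was performed after 24 h chemical exposure. Parallel SRB staining (TCA fixation, 560 nm) tracked cytotoxicity; DMSO served as baseline.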

[2] = read-out: Human Leukocyte Antigen - DR isotype (HLADR), HLA-DRA (gene 3122); test: BSK_BE3C_HLADR: BioMAP Diversity Plus: BE3C Assay for Human Leukocyte Antigen - DR isotype (HLADR) Biomarker Activity (AID 2283032); details: primary human bronchial epithelial cells; actives raise or lower the signal
Outline: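 ELISA read-out of HLA-DR on human lung bronchial epithelial primary cells, measured 24 h post-dosing. Both increases and decreases were scored relative to DMSO vehicle.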

[3] = read-out: Vascular cell adhesion molecule 1 (VCAM1), VCAM1 (gene 7412); test: BSK_4H_VCAM1: BioMAP Diversity Plus: 4H Assay for Vascular cell adhesion molecule 1 (VCAM1) Biomarker Activity (AID 2283033); details: primary human endothelial cells (HUVEC); actives raise or lower the signal;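 also: cell-surface VCAM-1 protein measured by ELISA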
Outline: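 ELISA read-out of VCAM-1 on human umbilical vein endothelium 24 hours after chemical dosing; gain or loss of signal was fitted relative to DMSO, with sulforhodamine B staining of parallel cultures flagging overt cytotoxicity.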

[4] = read-out: Interferon-gamma inducible Protein 10 (IP10), CXCL10 (gene 3627); test: BSK_BE3C_IP10: BioMAP Diversity Plus: BE3C Assay for Interferon-gamma inducible Protein 10 (IP10) Biomarker Activity (AID 2283034); details: primary human bronchial epithelial cells; actives raise or lower the signal
Outline: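 Chemical is dosed onto human lung bronchial epithelial primary cells, cultures are incubated 24 h, and IP-10 is then quantified by ELISA. Gain or loss of signal is fitted in both directions relative to DMSO.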

[5] = read-out: Monokine induced gamma interferon (MIG), CXCL9 (gene 4283); test: BSK_BE3C_MIG: BioMAP Diversity Plus: BE3C Assay for Monokine induced gamma interferon (MIG) Biomarker Activity (AID 2283035); details: primary human bronchial epithelial cells; actives raise or lower the signal;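 also: MIG protein measured by ELISA in BE3C cultures after 24 h of dosing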
Outline: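 Primary human bronchial epithelial cells treated for 24 h; MIG levels measured by ELISA, fitted bidirectionally versus DMSO. Parallel SRB total-protein staining assessed cytotoxicity.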

[6] = read-out: Transforming growth factor beta 1 (TGFb1), TGFB1 (gene 7040); test: BSK_BE3C_TGFb1: BioMAP Diversity Plus: BE3C Assay for Transforming growth factor beta 1 (TGFb1) Biomarker Activity (AID 2283036;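 also: TGF-b1 protein level measured by ELISA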); details: primary human bronchial epithelial cells; actives raise or lower the signal
Outline: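 Primary human lung bronchial epithelial cells; compound exposure 24 h; TGF-b1 by ELISA; bidirectional fit, DMSO baseline. Parallel SRB total-protein staining for cytotoxicity.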

[7] = read-out: Plasminogen activator inhibitor-1 (PAI1), SERPINE1 (gene 5054); test: BSK_BE3C_PAI1: BioMAP Diversity Plus: BE3C Assay for Plasminogen activator inhibitor-1 (PAI1) Biomarker Activity (AID 2283037); details: primary human bronchial epithelial cells; actives raise or lower the signal
Outline: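 Primary human lung bronchial epithelial cells; chemical dosing; 24 h; PAI-1 measured by ELISA; bidirectional fit referenced to DMSO as negative control.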

[8] = read-out: urokinase plasminogen activator (uPA), PLAU (gene 5328); test: BSK_BE3C_uPA: BioMAP Diversity Plus: BE3C Assay for urokinase plasminogen activator (uPA) Biomarker Activity (AID 2283038); details: primary human bronchial epithelial cells; actives raise or lower the signal;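 also: uPA protein level quantified by ELISA in cell cultures; uPA read one day after compound addition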
Outline: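 Using confluent primary human lung bronchial epithelial cultures, we dosed chemicals, waited 24 h, then ran a uPA ELISA, fitting bidirectionally against DMSO.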

[9] = read-out: Urokinase-type plasminogen activator receptor (uPAR), PLAUR (gene 5329); test: BSK_BE3C_uPAR: BioMAP Diversity Plus: BE3C Assay for Urokinase-type plasminogen activator receptor (uPAR) Biomarker Activity (AID 2283039); details: primary human bronchial epithelial cells; actives raise or lower the signal;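 also: cells exposed to compound for one day before measurement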
Outline: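 Human bronchial epithelial primary cells; chemical exposure 24 h; uPAR by ELISA; bidirectional fit vs DMSO control.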

[10] = read-out: Interleukin-6 (IL6), IL6 (gene 3569); test: BSK_CASM3C_IL6: BioMAP Diversity Plus: CASM3C Assay for Interleukin-6 (IL6) Biomarker Activity for (AID 2283040); details: primary human coronary artery smooth muscle cells; actives raise or lower the signal
[11] = read-out: Tissue plasminogen activator (tPA), PLAT (gene 5327); test: BSK_BE3C_tPA: BioMAP Diversity Plus: BE3C Assay for Tissue plasminogen activator (tPA) Biomarker Activity (AID 2283041); details: primary human bronchial epithelial cells; actives raise or lower the signal;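 also: tPA level quantified by ELISA one day after compound addition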
Outline: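 Primary human lung bronchial epithelial cultures receive test chemical; after 24 h, tPA is quantified by ELISA, and gain or loss of signal is fitted bidirectionally relative to DMSO baseline.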

[12] = read-out: Interleukin-8 (IL8), CXCL8 (gene 3576); test: BSK_CASM3C_IL8: BioMAP Diversity Plus: CASM3C Assay for Interleukin-8 (IL8) Biomarker Activity (AID 2283042); details: primary human coronary artery smooth muscle cells; actives raise or lower the signal;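 also: IL-8 protein level quantified by ELISA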
[13] = read-out: Human Leukocyte Antigen - DR isotype (HLADR), HLA-DRA (gene 3122); test: BSK_CASM3C_HLADR: BioMAP Diversity Plus: CASM3C Assay for Human Leukocyte Antigen - DR isotype (HLADR) Biomarker Activity (AID 2283043); details: primary human coronary artery smooth muscle cells; actives raise or lower the signal;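 also: cell-surface HLA-DR protein level quantified by ELISA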
[14] = read-out: Macrophage colony-stimulating factor (MCSF), CSF1 (gene 1435); test: BSK_CASM3C_MCSF: BioMAP Diversity Plus: CASM3C Assay for Macrophage colony-stimulating factor (MCSF) Biomarker Activity (AID 2283044); details: primary human coronary artery smooth muscle cells; actives raise or lower the signal;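 also: M-CSF protein amount quantified by ELISA after 24 h exposure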
[15] = read-out: Low-density lipoprotein receptor (LDLR), LDLR (gene 3949); test: BSK_CASM3C_LDLR: BioMAP Diversity Plus: CASM3C Assay for Low-density lipoprotein receptor (LDLR) Biomarker Activity (AID 2283045); details: primary human coronary artery smooth muscle cells; actives raise or lower the signal;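 also: LDLR protein level on the cell surface quantified by ELISA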
[16] = read-out: Monocyte Chemoattractant Protein-1 (MCP1), CCL2 (gene 6347); test: BSK_CASM3C_MCP1: BioMAP Diversity Plus: CASM3C Assay for Monocyte Chemoattractant Protein-1 (MCP1) Biomarker Activity (AID 2283046); details: primary human coronary artery smooth muscle cells; actives raise or lower the signal;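 also: MCP-1 level quantified by ELISA 24 h after dosing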
[17] = BSK_CASM3C_Proliferation: Cell Proliferation Assessment in the BioMAP Diversity Plus: CASM3C Assay (AID 2283047); details: primary human coronary artery smooth muscle cells;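 also: sulforhodamine B total protein stain as relative cell number at 560 nm; sub-confluent cells exposed 48 h before staining; fitted both ways against DMSO so gain or loss of cell number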
[18] = read-out: Monokine induced gamma interferon (MIG), CXCL9 (gene 4283); test: BSK_CASM3C_MIG: BioMAP Diversity Plus: CASM3C Assay for Monokine induced gamma interferon (MIG) Biomarker Activity (AID 2283048); details: primary human coronary artery smooth muscle cells; actives raise or lower the signal
[19] = read-out: serum amyloid A (SAA), SAA1 (gene 6288); test: BSK_CASM3C_SAA: BioMAP Diversity Plus: CASM3C Assay for serum amyloid A (SAA) Biomarker Activity (AID 2283049); details: primary human coronary artery smooth muscle cells; actives raise or lower the signal;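 also: SAA protein level quantified by ELISA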
[20] = BSK_CASM3C_SRB: Viability Assessment in the BioMAP Diversity Plus: CASM3C Assay (AID 2283050); details: primary human coronary artery smooth muscle cells;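 also: total protein by SRB staining as cytotoxicity measure in parallel cultures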

Measured: outcome

CCOP(=S)(OCC)SCS(=O)(=O)CC
inactive: [1] | [2] | [3] | [4] | [5] | [6] | [7] | [8] | [9] | [10] | [11] | [12] | [13] | [14] | [15] | [16] | [17] | [18] | [19] | [20]

CCC(C)(C)c1ccc(O)cc1
inactive: [1] | [2] | [3] | [4] | [5] | [6] | [7] | [8] | [9] | [10] | [11] | [12] | [13] | [14] | [15] | [16] | [17] | [18] | [19] | [20]

c1ccc2c(c1)Nc1ccccc1S2
inactive: [1] | [2] | [3] | [4] | [5] | [6] | [7] | [8] | [9] | [10] | [11] | [12] | [13] | [14] | [15] | [16] | [17] | [18] | [19] | [20]

CCN(CC)c1ccccc1
inactive: [1] | [2] | [3] | [4] | [5] | [6] | [7] | [8] | [9] | [10] | [11] | [12] | [13] | [14] | [15] | [16] | [17] | [18] | [19] | [20]

Cc1ccc(N)cc1N
inactive: [1] | [2] | [3] | [4] | [5] | [6] | [7] | [8] | [9] | [10] | [11] | [12] | [13] | [14] | [15] | [16] | [17] | [18] | [19] | [20]

CSC(C)(C)C=NO
inactive: [1] | [2] | [3] | [4] | [5] | [6] | [7] | [8] | [9] | [10] | [11] | [12] | [13] | [14] | [15] | [16] | [17] | [18] | [19] | [20]

Nc1ccc2ccccc2c1
inactive: [1] | [2] | [3] | [4] | [5] | [6] | [7] | [8] | [9] | [10] | [11] | [12] | [13] | [14] | [15] | [16] | [17] | [18] | [19] | [20]
